Data from PubChem BioAssay AID1851 (National Center for Advancing Translational Sciences (NCATS), 2009).
In all, about 16,000 compounds went through this assay and about 5,100 (32%) were called active. Inconclusive results (about 25%) are left out. The call rests on the fitted dose curve; in most records, active means well fitted curve in the direction sought with a large enough effect; inconclusive means small, poorly fitted or top-dose-only effect, or effect the other way; inactive means no such curve, though single readings can be large or run the other way. The list shows a part of the results.

The compounds below were run against Cytochrome P450 3A4 (Homo sapiens) (UniProt P08684) (assay: Cytochrome panel assay with activity outcomes). Details: recombinant CYP, pro-luciferin dealkylation, luminescence, p450-cyp3a4; series mostly up to 57.1 µM.
On the % scale 0 is the no-effect control and ±100 the full control effect.

Cytochrome P450 3A4 (Homo sapiens), sequence (P08684 whole entry, looked up): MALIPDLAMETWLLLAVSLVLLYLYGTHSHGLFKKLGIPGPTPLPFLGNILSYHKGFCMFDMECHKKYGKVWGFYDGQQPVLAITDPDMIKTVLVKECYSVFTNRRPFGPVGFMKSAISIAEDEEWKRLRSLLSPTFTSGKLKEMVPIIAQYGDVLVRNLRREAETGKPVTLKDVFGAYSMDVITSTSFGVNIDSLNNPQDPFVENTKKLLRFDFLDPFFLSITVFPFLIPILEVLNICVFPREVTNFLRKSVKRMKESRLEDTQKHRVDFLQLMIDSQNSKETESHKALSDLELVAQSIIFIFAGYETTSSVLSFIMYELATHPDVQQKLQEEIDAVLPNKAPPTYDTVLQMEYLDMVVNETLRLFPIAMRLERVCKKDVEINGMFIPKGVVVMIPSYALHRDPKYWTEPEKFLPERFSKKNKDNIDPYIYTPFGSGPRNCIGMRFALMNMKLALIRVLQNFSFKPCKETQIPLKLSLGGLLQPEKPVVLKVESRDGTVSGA

Row | SMILES | AC50 | activity, negative = inhibition
1 | O=C1NC(c2ccccc2)=NC1(NS(=O)(=O)c1ccccc1)C(F)(F)F (stereo unspecified) | inactive | 
2 | CC1=N/C(=C\c2ccc([N+](=O)[O-])cc2)C(=O)N1c1ccc(Br)c(C)c1 | 2.82 µM (active) | 
3 | CN1[C@@H]2CC[C@H]1CC(OC(c1ccccc1)c1ccccc1)C2 (stereo partly specified) | inactive | 
4 | c1cncc(CNc2ncncc2-c2ccc3c(c2)OCO3)c1 | 0.398 µM (active) | 
5 | COc1ccc(CNc2ccnc(-c3ccc(C(=O)N(C)C)cc3)n2)c(OC)c1 | 3.98 µM (active) | 
6 | CC(=O)Nc1ccc(C#Cc2ccc(NC(C)=O)cc2)cc1 | inactive | 
7 | COc1ccc2[nH]cc(CCNc3ccnc(-c4ccc(C(=O)N(C)C)cc4)n3)c2c1 | 3.16 µM (active) | 
8 | C[C@@H]1O[C@H](O[C@@H]2[C@@H](Oc3cc(O)c4c(c3)O[C@H](c3ccc(O)cc3)CC4=O)O[C@@H](CO)[C@@H](O)[C@H]2O)[C@@H](O)[C@H](O)[C@@H]1O |  | -18.6% [at 25.6 µM] (inactive)
9 | Cc1sc2nc(SCc3nc(-c4cccs4)no3)n(-c3ccccc3)c(=O)c2c1C | inactive | 
10 | Cn1c(=O)[nH]c(=O)c2c1nc(NCCCO)n2CCCc1ccccc1 | inactive | 
11 | CC(C)(C)C(=O)NC(=C(Cl)Cl)P(=O)(O)O | inactive | 
12 | Cc1ccc(N(Cc2ccccc2)Cc2ccccc2)cc1 |  | -22.6% [at 11.4 µM] (inactive)
13 | COc1cc(COc2cc(N)c(Cl)cc2C(=O)CCC2CCN(CCNS(C)(=O)=O)CC2)cc(OC)c1 | 2 µM (active) | 
14 | CC(C)(C)NC(=O)C(=O)N/N=C/c1ccc(Br)cc1 | inactive | 
15 | CC(C)(C)c1ccc(OCC(=O)O)c(Cl)c1 |  | -2.41% [at 11.4 µM] (inactive)
16 | O=C(c1ccco1)N1CCC[C@@]2(CCN(c3ccccc3)C2)C1 | 12.6 µM (active) | 
17 | CC(=O)N1CCC2(CCN(Cc3ccncc3)CC2)CC1 | inactive | 
18 | COc1ccc(C(=O)Nc2cccc(/C(C)=N/NC(=O)c3ccc([N+](=O)[O-])cc3)c2)cc1OC |  | -28.5% [at 2.29 µM] (inactive)
19 | COc1ccccc1C(c1nnnn1C(C)(C)C)N1CCCc2ccccc21 (stereo unspecified) | 10 µM (active) | 
20 | Cc1cc(C)cc(-n2nnnc2SCC(=O)Nc2nc(-c3ccc(F)cc3)cs2)c1 | 1.58 µM (active) | 
21 | CO[C@H]1C=CO[C@]2(C)Oc3c(C)c(O)c4c(O)c(c5c(c4c3C2=O)NC2(CCN(CC(C)C)CC2)N=5)=NC(=O)C(C)=CC=C[C@@H](C)[C@@H](O)[C@@H](C)[C@@H](O)[C@@H](C)[C@@H](OC(C)=O)[C@@H]1C | inactive | 
22 | COc1cccc(/C=N/NC(=O)C(=O)NCc2cccnc2)c1 |  | -8.44% [at 2.29 µM] (inactive)
23 | Cc1cccc(Cc2c(C)nc3nc(SCC(=O)NCc4ccco4)nn3c2C)c1 | 11.2 µM (active) | 
24 | COc1ccccc1CNc1cc(-c2ccccc2OC)ncn1 | 15.8 µM (active) | 

Row | SMILES | AC50 | activity, negative = inhibition
25 | O=S(=O)(O)c1nc2ccccc2n1Cc1ccccc1 | inactive | 
26 | COc1ccccc1CN1CCCC2(CCN(C(=O)c3cnccn3)CC2)C1 | 15.8 µM (active) | 
27 | O=C(O)/C=C/C(=O)Nc1ccccc1-c1ccccc1 | inactive | 
28 | COc1cc(/C=N/NC(=O)c2cccnc2)ccc1OC(=O)c1ccc2c(c1)OCO2 | 1.26 µM (active) | 
29 | Nc1[nH]n2c(=O)cc(-c3ccccc3)nc2c1N=Nc1ccccc1 |  | -10.8% [at 2.29 µM] (inactive)
30 | CCc1sc(-c2c(C#N)c(N)nc3c2CCCCCC3)cc1[N+](=O)[O-] |  | -20.1% [at 2.29 µM] (inactive)
31 | Clc1ccc(-c2nc3ncccn3c2Nc2ccc3c(c2)OCCO3)cc1 | 4.47 µM (active) | 
32 | CCn1c(COc2ccccc2)nnc1SCC(=O)c1cccc([N+](=O)[O-])c1 | 12.6 µM (active) | 
33 | CC(C)CO/N=C1/C[C@@H](O)[C@@H](O)[C@@H]2[C@@H]3C(=O)N(C[C@@H]4CCCO4)C(=O)[C@H]3CC[C@@H]12 |  | -19.4% [at 11.4 µM] (inactive)
34 | CC(C)(C)NS(=O)(=O)c1ccc(NC(=O)c2cc(-c3ccccc3)nc3ccccc23)cc1 | inactive | 
35 | CC(C)[C@H](CO)Nc1nc(Nc2ccc(C(=O)O)c(Cl)c2)c2ncn(C(C)C)c2n1 | inactive | 
36 | CN(C)c1ccc(-c2cncnc2NCc2cccs2)cc1 | 0.794 µM (active) | 
37 | O=c1[nH]cc(CS(=O)(=O)Cc2c[nH]c(=O)[nH]c2=O)c(=O)[nH]1 |  | -10.9% [at 11.4 µM] (inactive)
38 | Cc1cc(NC(=O)c2ccc(S(=O)(=O)N(C)C)cc2)n(-c2ccccn2)n1 | inactive | 
39 | CCOC(=O)Nc1ccc(C(=O)NCC2CCCO2)cc1 (stereo unspecified) | inactive | 
40 | COc1ccc(CN2CCN(C(=O)CC(C)C)CC2)c(OC)c1OC | inactive | 
41 | C#CCn1c(=O)c2c(ncn2C)n(C)c1=O | inactive | 
42 | Cc1cccc[n+]1CC(=O)Nc1ccc([N+](=O)[O-])cc1Cl | inactive | 
43 | CCOc1ccc(C(=O)O)cc1OC | inactive | 
44 | Cc1cccc(NC(=O)CSc2nnc(-c3ccco3)c(-c3ccco3)n2)c1C | 15.8 µM (active) | 
45 | O[C@@H](c1cc([C@@]23C[C@H]4CC[C@@H]2C[C@H](C4)C3)nc2c(Cl)cc(Cl)cc12)[C@@H]1CCCCN1 |  | -22.3% [at 11.4 µM] (inactive)
46 | COc1ccccc1CNC(=O)CSc1nc2nc(C)cc(C)n2n1 | 14.1 µM (active) | 
47 | Cc1cc([N+](=O)[O-])ccc1-c1ccc(C2Nc3ccccc3C(=O)N2O)o1 (stereo unspecified) | 7.08 µM (active) | 
48 | Cc1ccc(-n2ncc3c(=O)n(CC(=O)NCC4CCCO4)cnc32)cc1 (stereo unspecified) | inactive | 

Row | SMILES | AC50 | activity, negative = inhibition
49 | Cc1ccc(C)c(CN2C(=O)C3CCCN3c3ccc(C#N)cc32)c1 (stereo unspecified) | 5.01 µM (active) | 
50 | Fc1ccc(CN(C2=NCCN2)c2c(Cl)cccc2Cl)cc1 | inactive | 
51 | Cc1ccc(C(=O)N2CCN(c3cc(=O)[nH]nc3-c3ccccc3)CC2)cc1 | inactive | 
52 | C[n+]1cccc(CNC(=O)/C=N/O)c1 | inactive | 
53 | O=C1[C@H]2[C@H]3[C@H](O)[C@H](O)C/C(=N/OC[C@@H](O)COCc4ccco4)[C@@H]3CC[C@@H]2C(=O)N1Cc1ccc2c(c1)OCO2 | 3.16 µM (active) | 
54 | Cc1ccc(S(=O)(=O)Nc2nc3ccccc3nc2N2CCc3ccccc3C2)cc1 | 2.82 µM (active) | 
55 | CCOCCCN1C(=O)CN(C2CCCCC2)C(=O)C1c1ccc(OCC)c(OC)c1 (stereo unspecified) | 12.6 µM (active) | 
56 | Cc1cccc(CNc2ncnc3ccc(-c4cccc(C#N)c4)cc23)c1 | inactive | 
57 | O=C(Nc1cc(C(F)(F)F)ccc1N1CCCCC1)c1ccc(Br)o1 | inactive | 
58 | O=C1CC(N2CCOCC2)C(=O)N1c1cccc(Cl)c1 (stereo unspecified) | inactive | 
59 | COc1ccc(NC(=O)CSc2nnc(Cc3cccn3C)n2CCc2ccccc2)c(OC)c1 | 2.24 µM (active) | 
60 | Cc1cccc(NC(=O)c2onc3c2CCCC3)c1C | inactive | 
61 | N#Cc1nc(-c2cccs2)oc1NCc1ccccc1 | 12.6 µM (active) | 
62 | Cc1cc(N2CCOCC2)ncc1[N+](=O)[O-] |  | 8.16% [at 2.29 µM] (inactive)
63 | Cc1cccc(C)c1NC(=O)CCN1C(=O)C2C3CCC(C3)C2C1=O (stereo unspecified) |  | 0.821% [at 2.29 µM] (inactive)
64 | NS(=O)(=O)c1ccc(N=Nc2c[nH]c(=O)c(O)c2)cc1 |  | -19.5% [at 11.4 µM] (inactive)
65 | COc1ccc(CNn2c(C)nc3ccccc3c2=O)cc1 | 3.98 µM (active) | 
66 | CN1CCN(c2ncncc2-c2ccccc2Cl)CC1 | 1.58 µM (active) | 
67 | Brc1ccc(C2=Nn3c(nnc3-c3cccnc3)SC2)s1 | 3.55 µM (active) | 
68 | Cc1ccccc1C(=O)NNC(=O)c1ccc(F)cc1 | inactive | 
69 | COc1ccc(NC(=O)N2CCCC3(CCN(C(=O)c4csnn4)CC3)C2)cc1 | 15.8 µM (active) | 
70 | Cc1ccc(-c2cc(C(=O)NCc3ccco3)c3ccccc3n2)s1 | 10 µM (active) | 
71 | CN(C)c1ncc2nc(-c3ccc(Cl)cc3)c(=O)n(C[C@H]3CCCO3)c2n1 | inactive | 
72 | COc1nnc(OC)c2ccccc12 | inactive | 

Row | SMILES | AC50 | activity, negative = inhibition
73 | CCc1c(C(=O)NCc2ccc3c(c2)OCO3)[nH]c(C)c1C(C)=O | 0.891 µM (active) | 
74 | COC(=O)C/C=C\[C@@H](C)[C@@H](/C=N\OC[C@@H]1O[C@H](c2ccccc2)C=C[C@@H]1Oc1ccc(OC)cc1)NS(=O)(=O)c1ccc(C)cc1 | 5.01 µM (active) | 
75 | C[C@@H]1CCN=C(N)S1 | inactive | 
76 | O=C(CCN1C(=O)c2ccccc2C1=O)NC(=S)Nc1cccc(Cl)c1 | 15.8 µM (active) | 
77 | O=C(OCCNC(=O)c1ccc2ccccc2n1)c1ccc(F)cc1 | 14.1 µM (active) | 
78 | O=C(CCCC(=O)OCC(=O)c1ccc(Cl)cc1Cl)Nc1cc(C(F)(F)F)ccc1Cl | 22.4 µM (active) | 
79 | COCC(=O)N1CCC2(CCCN(c3ncccn3)C2)CC1 | inactive | 
80 | C=CC[C@@H]1C=C[C@H](O/N=C\[C@@H](C)[C@H](OCc2ccccc2)C(C)C)[C@H](CO)O1 | 3.98 µM (active) | 
81 | O=C(O)c1cc(C(=O)C(=O)c2cc(C(=O)O)c(O)c3ccccc23)c2ccccc2c1O |  | -22.6% [at 11.4 µM] (inactive)
82 | Cc1ccc(SCc2[nH]nc3c2C(C(C)C)C(C#N)=C(N)O3)cc1 (stereo unspecified) |  | -16.4% [at 2.29 µM] (inactive)
83 | COC(=O)c1cc(=O)[nH]c(=O)[nH]1 |  | 0.116% [at 11.4 µM] (inactive)
84 | Nc1nc(Nc2ccccc2)nc2c1ncn2[C@@H]1O[C@@H](CO)[C@H](O)[C@H]1O | inactive | 
85 | Cc1ccc(C(=O)N2CCN(C3c4cccc5cccc(c45)C3NS(=O)(=O)c3ccccc3)CC2)cc1 (stereo unspecified) | 0.0355 µM (active) | 
86 | Oc1ccc(Cc2nccc3cc(O)c(O)cc23)cc1O |  | -11.6% [at 11.4 µM] (inactive)
87 | CCN(CC)CCOc1ccc(Cc2ccccc2)cc1 | inactive | 
88 | Cn1c(=O)n2n(c1=O)[C@H]1[C@H](O)[C@H]3O[C@H]3C(=O)[C@H]1CC2 |  | -16.9% [at 11.4 µM] (inactive)
89 | Cc1nn(Cc2ccccc2Cl)c(C)c1NC(=O)CCCn1nc(C)c([N+](=O)[O-])c1C | 2.51 µM (active) | 
90 | CCCCNC(=O)CN1C(=O)NC2(CCCc3ccccc32)C1=O (stereo unspecified) | inactive | 
91 | COc1ccc(-n2c(=O)c(-c3cccs3)nc3cncnc32)cc1 | inactive | 
92 | O=C1OCc2cccc3cccc1c23 | inactive | 
93 | CCOC(=O)c1cc(-c2ccccc2)sc1NC(=O)c1ccc(OC)cc1 | inactive | 
94 | Cc1ccc(CNC(=O)[C@H]2C[C@@H]2[C@H](NP(=O)(c2ccccc2)c2ccccc2)c2ccccc2)c(F)c1F | 0.316 µM (active) | 
95 | C=CC(=O)NC(C)(C)Cc1ccccc1 | 15.8 µM (active) | 
96 | CCOC(=O)CCc1c(C)nc2ncnn2c1C | inactive | 
